Test results: PubChem BioAssay AID2391 (Southern Research Specialized Biocontainment Screening …, 2010)
Out of some 310,000 compounds screened, about 410 (0.13%) were called active. Not shown: some 2% with an inconclusive outcome. No rule for the calls is given here. The list is a sample of the results. Potency and affinity values are given separately.

Assay: RSV antiviral activity via CPE protection, HEp-2 cells, primary 10 µM value included (AID 2391)
Settings: RSV-induced CPE inhibition, at 10 µM, hits give high values

| Structure (SMILES) | CPE inhibition |
| --- | --- |
| COc1cc(F)ccc1CN1CCC(n2nccc2NC(=O)C2CCOC2)CC1 (stereo not given) | -1% (inactive) |
| Cc1cc(C(=O)Cn2nnc3ccccc3c2=O)c(C)n1-c1c(C)n(C)n(-c2ccccc2)c1=O | 2.35% (inactive) |
| COc1ccc(-n2c(C)cc(C(=O)Cn3nnc4ccccc4c3=O)c2C)cc1 | 2.15% (inactive) |
| CN(C)c1ccc(CN(CC2CCCO2)C(=O)c2cccs2)cc1 (stereo not given) | -0.5% (inactive) |
| Cn1c(=O)c2c(n(Cc3ccccc3)c1=O)NC(=O)C2CC(=O)O (stereo not given) | 0.62% (inactive) |
| Cc1ccccc1OCCC(=O)Nc1ccc2c(C)cc(=O)oc2c1 | 1.79% (inactive) |
| CCC(C)n1c(SCC(=O)Nc2ccccc2C(F)(F)F)nc2ccsc2c1=O (stereo not given) | 13.6% (inactive) |
| COCCN(C(=O)C(C)C)c1nnc(-c2ccc(C)cc2)s1 | 1.29% (inactive) |
| COCCN(C(=O)C1CC1)c1nnc(-c2cccc(C)c2)s1 | 14% (inactive) |
| C=CCc1cccc(/C=N/NC(=O)c2ccccc2OC)c1O | 4.29% (inactive) |
| COc1ccc(Nc2ccccc2C(=O)O)cc1 | -0.36% (inactive) |
| O=C(O)c1ccccc1Nc1ccccc1 | 2.02% (inactive) |
| O=C(O)c1cc([N+](=O)[O-])ccc1Nc1ccccc1 | 2.12% (inactive) |
| O=C(O)c1ccccc1Nc1ccccc1C(=O)O | 0.65% (inactive) |
| O=C(NCCOc1ccccc1Cl)c1ncn[nH]1 | 0.27% (inactive) |
| CSc1ccc(S(=O)(=O)NCCSC(C)(C)C)cc1 | -1.64% (inactive) |
| COc1cc(CC2COC(c3ccc(O)c(OC)c3)C2COC(C)=O)ccc1O (stereo not given) | 5.55% (inactive) |
| CCOC(=O)CCCNC(=O)CCNC(=O)c1ccc(OCCC(C)C)cc1 | -2.65% (inactive) |
| Cc1ccc(C(=O)N2CCN(c3ccc(NC(=O)c4cccs4)cc3)CC2)cc1 | 3.02% (inactive) |
| Cc1ccc(OCc2cc(C(=O)NCc3cnn(-c4cccc(F)c4)c3)no2)cn1 | -0.86% (inactive) |
| Cc1nn(-c2ccccc2)c(C)c1/C=N/O | 5.01% (inactive) |
| Cc1nn(-c2ccccc2)c(C)c1/C=N/N1CCN(c2ccccc2)CC1 | 2.1% (inactive) |
| CC(=O)N1c2ccccc2Nc2ccccc21 | 0.92% (inactive) |

| Structure (SMILES) | CPE inhibition |
| --- | --- |
| CC(C)(C)C(=O)CC1(O)C(=O)N(Cc2ccccc2)c2ccccc21 (stereo not given) | 1.23% (inactive) |
| Cc1cccc(NC(=O)CSc2nc3ccccc3nc2N2CCCC2)c1 | 43.3% (inactive) |
| Cc1cc(C)cc(NC(=O)CSc2nc3ccccc3nc2N2CCCCC2)c1 | -0.51% (inactive) |
| COc1cccc(NC(=O)CSc2nc3ccccc3nc2N2CCOCC2)c1 | 1.87% (inactive) |
| COc1ccc(NC(=O)CSc2nc3ccccc3nc2N2CCCC2)cc1 | 5.07% (inactive) |
| O=C(CCN1c2ccccc2Sc2ccccc21)OCC(=O)N1CCN(C(=O)c2ccco2)CC1 | 5.26% (inactive) |
| Cc1cc(C)cc(NC(=O)c2ccc(CNc3c(N4CCCC4)c(=O)c3=O)cc2)c1 | 2.89% (inactive) |
| CCOC(=O)/C(C#N)=C/c1c(N2CCN(C)CC2)nc2c(C)cccn2c1=O | 1.42% (inactive) |
| COc1ccc(NC(=S)N2CCN(c3ccccc3)CC2)c(OC)c1 | 3.36% (inactive) |
| CC(Sc1n[nH]c(N)n1)C(=O)Nc1ccccc1-c1ccccc1 (stereo not given) | -0.4% (inactive) |
| OCC1(CCOc2ccccc2)CCN(Cc2ccncc2)CC1 | -0.49% (inactive) |
| CCOC(=O)C1(CCOc2ccccc2)CCN(Cc2cccn2-c2ncccn2)CC1 | -2.95% (inactive) |
| COc1cc(OC)c(OC)cc1/C=N/NC(=O)c1cccc(S(=O)(=O)N2CCOCC2)c1 | 0.2% (inactive) |
| Cc1cccc(NC(=O)C2CCN(S(=O)(=O)c3ccc4c(c3)NC(=O)CO4)CC2)c1C | 0.6% (inactive) |
| O=C(O)c1[nH]c2ccc(Cl)cc2c1CC(=O)N1CCN(C(=O)c2ccco2)CC1 | 0.74% (inactive) |
| O=C(c1cc2cc(Cl)ccc2[nH]1)N1CCN(C(=O)c2ccco2)CC1 | 1.05% (inactive) |
| CCOc1ccc(-c2nnc3ccc(SCC(=O)N4CCCCC4)nn23)cc1 | 1.74% (inactive) |
| CCOc1ccc(CNC(=O)CCCn2nc(C)c3c(C)n(-c4ccc(C)cc4)nc3c2=O)cc1 | 12.6% (inactive) |
| COc1cccc(C(=O)NC(=S)Nc2ccc(Cl)c(C(=O)O)c2)c1 | 1.26% (inactive) |
| Cc1cccc(Nc2c([N+](=O)[O-])cc(C(=O)N3CC(=O)Nc4ccccc43)cc2[N+](=O)[O-])c1 | 3.38% (inactive) |
| Cc1ccc(Nc2c([N+](=O)[O-])cc(C(=O)N3CC(=O)Nc4ccccc43)cc2[N+](=O)[O-])c(C)c1 | -0.4% (inactive) |
| CCOc1cc(/C=C/c2nc3cc(C)c(C)cc3s2)ccc1OCC(=O)N1CCOCC1 | 15.4% (inactive) |
| Cc1nn(C)c(Cl)c1CN1CCCC(CO)(Cc2cccc(Cl)c2)C1 (stereo not given) | 68.4% (inactive) |

| Structure (SMILES) | CPE inhibition |
| --- | --- |
| CCN1CCCC(CO)(Cc2ccccc2)C1 (stereo not given) | -0.72% (inactive) |
| Cc1nn(C)c(Cl)c1CN1CCCC(CO)(Cc2ccccc2)C1 (stereo not given) | 62.6% (inactive) |
| Cn1cc(CN2CCCC(CO)(Cc3ccccc3)C2)cn1 (stereo not given) | -1.49% (inactive) |
| O=C(COC(=O)c1ccc(F)cc1F)Nc1cccnc1Cl | 1.68% (inactive) |
| CSc1nc(N)c(NC(=O)c2ccc(Br)o2)c(=O)[nH]1 | 0.99% (inactive) |
| CCOC(=O)c1c(C)[nH]c(C(=O)NCc2ccccn2)c1C | -0.66% (inactive) |
| COc1ccc(NC(=S)NCCc2c(C)[nH]c3ccc(OC)cc23)cc1 | 1.21% (inactive) |
| COc1ccc(NC(=O)CCn2c(=O)c3cccn3c3ccccc32)cc1 | 3.29% (inactive) |
| COc1ccc(NC(=O)CCn2c(=O)c3cccn3c3ccccc32)c(OC)c1 | 8.66% (inactive) |
| C=CCCCCCCCCC(=O)NN | 1.7% (inactive) |
| CCc1nnc(NC(=O)Cc2c[nH]c3ccccc23)s1 | 2.52% (inactive) |
| Cc1cnc(NC(=O)Cc2c[nH]c3ccccc23)s1 | 3.89% (inactive) |
| NC(=O)[C@@H]1CC2(CC(c3cccc(NC(=O)COc4ccc(Cl)cc4)c3)=NO2)CN1C(=O)c1ccccc1 (stereo not given in full) | 15.3% (inactive) |
| C/C=C(/C)C(=O)Nc1cccc(C2=NOC3(C2)C[C@@H](C(N)=O)N(C(=O)c2ccc(OC)cc2)C3)c1 (stereo not given in full) | 0.8% (inactive) |
| NC(=O)[C@H]1CC2(CC(c3cccc(NC(=O)COc4ccc(Cl)cc4)c3)=NO2)CN1C(=O)c1ccc(Cl)cc1 (stereo not given in full) | -1.09% (inactive) |
| C=C(C)C(=O)Nc1cccc(C2=NOC3(C2)C[C@H](C(N)=O)N(C(=O)c2ccccc2)C3)c1 (stereo not given in full) | 1.43% (inactive) |
| C=CCn1c(-c2cccn(Cc3ccc(Cl)cc3Cl)c2=O)n[nH]c1=S | 8.02% (inactive) |
| CCCN1CCOC(CC(=O)Nc2ccc([N+](=O)[O-])cc2)C1=O (stereo not given) | -1% (inactive) |
| CCOC(=O)C1CCN(C(=O)c2cccc(S(=O)(=O)N3c4ccccc4CC3C)c2)CC1 (stereo not given) | 0.5% (inactive) |
| O=C(c1cccc(S(=O)(=O)N2CCCC2)c1)N1CCN(c2ncccn2)CC1 | 1.05% (inactive) |
| CC1CN(C(=O)c2cccc(S(=O)(=O)Nc3ccc(Cl)cc3)c2)CC(C)O1 (stereo not given) | 4.6% (inactive) |
| CCC(OC(=O)c1ccco1)C(=O)NCc1ccc(OC)cc1 (stereo not given) | 1.29% (inactive) |
| O=C(O)/C(=C\c1cccc(F)c1)c1ccc(S(=O)(=O)N2CCCCC2)s1 | 3.11% (inactive) |

| Structure (SMILES) | CPE inhibition |
| --- | --- |
| CCC(C)[C@H](NC(=O)OC(C)(C)C)C(=O)N/N=C/c1cccc2nccnc12 (stereo not given in full) | 0.75% (inactive) |
| COc1ccc2nc(/C=N/NC(=O)[C@H](CCSC)NC(=O)OC(C)(C)C)ccc2c1 | 18.6% (inactive) |
| Cc1ccc2cc(/C=N/NC(=O)[C@H](C)NC(=O)OC(C)(C)C)c(Cl)nc2c1 | 2.96% (inactive) |
| COc1ccc2nc(/C=N/NC(=O)CCCCCNC(=O)OC(C)(C)C)ccc2c1 | 6.33% (inactive) |
| C(=C/c1ccnc2nc(SC/C=C/c3ccccc3)nn12)/c1ccccc1 | 2.09% (inactive) |
| Cc1cccc(CCNC(=O)c2nnc(Cc3ccc(Cl)cc3)o2)c1 | 2.96% (inactive) |
| CNc1cc(C(F)(F)F)nc(-c2ccccn2)n1 | -0.28% (inactive) |
| COc1cc(OC)cc(C(=O)Nc2cccc3c2CCCC3)c1 | -0.47% (inactive) |
| C=CCn1c(=O)c2c3c(sc2n2c(Nc4ccccc4)nnc12)CCCC3 | 13.3% (inactive) |
| O=C1OC(CCl)CN1Cc1ccc([N+](=O)[O-])cc1 (stereo not given) | 0.81% (inactive) |
| Cc1ccc(C)c(NC(=O)CN(C)C(=O)c2ccc(S(=O)(=O)N3CCCCCC3)cc2)c1 | 0.63% (inactive) |
| Cc1ccccc1NCC(=O)N=Nc1c(O)[nH]c2ccc([N+](=O)[O-])cc12 | 0.48% (inactive) |
| Cc1ccc(NCC(=O)N=Nc2c(O)[nH]c3ccc([N+](=O)[O-])cc23)cc1 | 2.27% (inactive) |
| O=C(CNC(=O)c1ccc(Br)cc1)N=Nc1c(O)[nH]c2ccc([N+](=O)[O-])cc12 | 6.52% (inactive) |
| O=C(N=Nc1c(O)[nH]c2ccc([N+](=O)[O-])cc12)c1ccccc1Cl | 3.59% (inactive) |
| O=C(CNC(=O)c1ccco1)N=Nc1c(O)[nH]c2ccc(Br)cc12 | 7.48% (inactive) |
| O=C(O)c1ccccc1N=Nc1c(O)[nH]c2ccc([N+](=O)[O-])cc12 | 1.41% (inactive) |
| Clc1cnc(N/N=C/c2ccco2)c(Cl)c1 | 5.1% (inactive) |
| O=C(CC1C(=O)NCCN1Cc1ccoc1)NCc1cccc(OC(F)(F)F)c1 (stereo not given) | -0.85% (inactive) |
| CC(Sc1nnc(CNC(=O)c2ccco2)n1C)C(=O)Nc1nccs1 (stereo not given) | -0.02% (inactive) |
| CCN(CC(=O)NCc1ccc(F)cc1)C(=O)COc1ccc2ccccc2c1 | 1.64% (inactive) |
